# Most compounds without a hit are left out; they make up all but 5.2% or so of the library.
# A3G deaminase: blocks human APOBEC3G single-stranded DNA deamination | Q9HC16 | recombinant A3G, ssDNA deamination FAM/TAMRA fluorescence | inhibition, % at 20 µM | 0.28% of 330,000 active | AID 493012;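 active means inhibition of at least 40% at 20 µM, with no more than 30% in the related APOBEC3A deaminase screen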;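 further: plate controls were DMSO wells with A3G for no effect and wells lacking A3G enzyme for full effect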
# Yeast superoxide: yeast age-related superoxide inhibition as caloric restriction mimetic; S. cerevisiae aged cells, superoxide DHE fluorescence; hits give low values; superoxide response (% of plate mean), % at 10 µM; 0.18% of 330,000 active;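 active means superoxide response under a set limit, about three screen SD below normal, cut at about 65% in these data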;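 further: yeast aged for seven days with compound at 30 °C before DHE staining; 100% = average MFI of all compound-treated wells on the plate with controls excluded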
# NRP1-CendR mod: alters CendR peptide binding to human NRP-1 | O14786 | 0.85% of 360,000 active | AID 602438 | inhibition, % at 25 µM | FAM-RPARPAR peptide binding to NRP-1, fluorescence polarization;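 active means inhibition or corrected inhibition above about 18%, plus a signal ratio from 0.5 to 1.5, limit read from the data, passing the limit was not always enough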
# ALR H2O2 inh: inhibitors of human sulfhydryl oxidase ALR | inhibition, % (concentration not given with the values) | AID 485317 | 3.8% of 290,000 active | P55789 | purified ALR, DTT oxidation, H2O2 HRP-luminol luminescence;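 active means mean replicate inhibition above about 79%, with every replicate also reaching it, limit read from the data; inconclusive means only one of the two criteria met; inactive means mean below limit and not every replicate reaching it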
# Target sequence (P55789 whole entry, looked up): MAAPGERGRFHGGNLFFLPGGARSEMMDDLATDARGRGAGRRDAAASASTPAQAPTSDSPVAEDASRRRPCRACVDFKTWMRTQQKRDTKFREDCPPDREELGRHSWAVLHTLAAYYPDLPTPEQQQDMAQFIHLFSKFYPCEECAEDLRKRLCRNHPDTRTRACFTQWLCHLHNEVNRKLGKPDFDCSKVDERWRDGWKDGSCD
# APOBEC3A inh: inhibitors of human APOBEC3A DNA deaminase; P31941; recombinant A3A, FAM/TAMRA ssDNA deamination fluorescence; inhibition, % at 20 µM; 0.41% of 330,000 active; AID 493011;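 active means at least 40% inhibition at 20 µM here, with at most 30% in a related deaminase screen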;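 further: plate controls were A3A with DMSO for no effect and wells lacking A3A enzyme for full effect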
# Target sequence (P31941 whole entry, looked up): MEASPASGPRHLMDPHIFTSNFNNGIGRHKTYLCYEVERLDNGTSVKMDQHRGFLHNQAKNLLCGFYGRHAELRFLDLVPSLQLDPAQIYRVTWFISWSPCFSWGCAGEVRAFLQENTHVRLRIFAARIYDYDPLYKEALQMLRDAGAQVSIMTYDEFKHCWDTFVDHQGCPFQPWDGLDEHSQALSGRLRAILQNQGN
# M18AAP inhibitor: blocks P. falciparum M18 aspartyl aminopeptidase; recombinant PfM18AAP, H-Glu-NHMec fluorogenic cleavage; inhibition, % at 7.35 µM; 1.2% of 290,000 active;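 active means inhibition above the campaign mean inhibition over all tested compounds plus 3 SD, cut at about 28% in these data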;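 further: 0% = plate median of test compound wells and 100% = 2 mM ZnCl2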
# * hit, by the source's call; ? = inconclusive; · = no result given.
SMILES,A3G deaminase,Yeast superoxide,NRP1-CendR mod,ALR H2O2 inh,APOBEC3A inh,M18AAP inhibitor
C(=Nc1ccccc1)c1ccc[nH]1,·,·,11.7,·,·,·
N#Cc1cc2ccncc2c2ccccc12,·,·,-3.4,·,·,·
O=C(CSc1nc(O)c(Cc2ccccc2)c(=O)n1-c1ccccc1)N1CCOCC1,-3.7,101.7,25.8*,10.2,-13.3,2.0
NNC(=O)CSc1ncc(-c2ccccc2)[nH]1,-6.6,107.6,-0.4,36.0,3.1,4.4
CNC(=O)c1ccccc1Sc1ccccc1C#N,-0.3,113.5,32.3*,·,-0.6,1.6
CCOCCCNC(=O)C(NC(=O)CNC(C)=O)c1ccc(Cl)cc1 (stereo not drawn),-6.8,98.6,24.1*,12.9,-4.0,1.6
CCn1c(C)nc2cc(C(N)=O)ccc21,-5.1,88.7,2.3,·,-2.9,3.9
COc1cc(/C=C(\C#N)C(=O)NCC2CCCO2)ccc1O (stereo not drawn),-1.1,113.7,-17.7,99.0*,-2.8,0.1
Cc1c(C)n(CCO)c2ncnc(Nc3ccc(F)cc3)c12,0.8,94.3,-3.1,8.9,-1.6,0.8
Cc1sc2nc(CSC(C)C(=O)Nc3ccc(C#N)cc3)[nH]c(=O)c2c1C (stereo not drawn),-0.7,92.6,-57.7,98.3*,5.7,·
N#CCC(=O)Nc1ccc(C(=O)NCC2(N3CCOCC3)CCCCC2)cc1,-2.0,82.5,-12.1,98.7*,-3.1,·
O=c1cc2c(n[nH]1)CCCC2,-8.9,99.1,-5.5,0.2,1.9,0.3
CS/C(=N\S(=O)(=O)c1cccs1)NC(=O)CSc1nc2ccccc2s1,23.7,93.4,-40.6,98.3*,0.0,-68.0
NC(=S)Nc1cc(Cl)ccc1Cl,-3.0,94.9,-0.1,-2.8,-2.5,-9.4
CN(C)c1ccc(/C=N/NC(=O)c2ccn(C)n2)cc1,-1.4,114.8,-1.3,94.3*,-2.2,4.2
COc1cc(/C=N/N2CCCCC2)cc(OC)c1O,18.3,118.1,-4.1,99.3*,-5.4,27.0
COC(=O)CCCCC1SCC2NC(=O)NC21O (stereo not drawn),-0.2,99.8,27.4*,36.0,-0.5,0.1
CC(C)c1ccc(NC(=O)C2CCCCC2C(=O)O)cc1 (stereo not drawn),-4.6,103.1,0.3,-5.2,-3.6,-11.6
COc1ccc(N2CCN(CC(=O)Nc3nnc(-c4ccccc4)s3)CC2)cc1,-2.3,92.7,-9.9,-3.3,1.4,0.6
CCn1c(/C=C/c2c[nH]c3ccccc23)nc2ccccc2c1=O,-12.5,98.9,0.5,8.9,-3.4,-1.5
S=C(NCCN1CCOCC1)Nc1ccc(Cl)cc1Cl,1.2,84.4,15.4,94.7*,-0.2,4.2
Cc1ccccc1C1N(c2nccs2)C(=O)C2CCCN21 (stereo not drawn),-3.4,88.2,2.1,-0.5,-2.4,-1.6
N#CC(C#N)=C(N)/C(C#N)=C/c1cc(O)c(O)c(O)c1,-9.1,97.0,-251.3,96.2*,-0.8,·
O=C(C(=O)N1CCOCC1)c1c[nH]c2ccccc12,-5.0,101.8,-18.8,-3.9,-1.7,-1.3
CC(Oc1ccc2c(-c3ccccc3)cc(=O)oc2c1)C(=O)NCCCN1CCOCC1 (stereo not drawn),0.4,115.0,0.3,-0.7,0.2,2.0
Cc1ccc(S(=O)(=O)N(C)/C(=N/S(=O)(=O)c2ccccc2)c2ccccc2)cc1,-1.5,92.7,-5.6,99.4*,0.7,-4.9
O=C(Nc1ccc2snnc2c1)N1CCN(c2ccccc2)CC1,-4.5,94.1,5.0,98.7*,-3.9,3.0
c1cncc(Nc2nc(-c3cccs3)cs2)c1,-8.2,102.0,-16.3,95.9*,-1.4,30.0*

# High-throughput results as filed in PubChem.
